In PubChem BioAssay one finds outcome, fold change and cell count data, which are given here for 30 compounds.

Inconclusive results are not listed. Calls of active or inactive are those of the source.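 The calls were made as follows, unless noted: active = compounds whose cell count with miR-34 switched on is under 0.7 times the count with it off; inactive = the rest.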

A short description of assay [1]: SU-DIPG-XXV glioma cell viability, MIPE5.0 library, qHTS (AID 1347068; cut-off not given, nearly all actives have IC50 up to about 30 µM). In general terms: In qHTS, concentration-response curves come from the screen itself.
The nature of assay [2]: sensitizers of A549 cells to miR-34 induction, primary screen, imaging, A549 dox-inducible miR-34, nuclei and caspase counts (AID 1347080). The conditions noted are these: A549 miR-34 inducible, Hoechst nuclei count, 48 h.
The mark [3] stands for this setting: stronger effect = lower value, cell number ratio, induced over uninduced.
Where [4] appears, read: measured here: relative caspase fold change +Dox/-Dox.
The mark [5] stands for this setting: measured here: total cells with miR-34 induction, stronger effect = lower value.
[6] abbreviates: measured here: total cells without miR-34 induction.

With `CCC1CCCCN1C(=O)n1ncc(C(O)(c2ccccc2)c2ccccc2)n1` (centres undefined), the compound was classed as inactive in assay [1].
For `CCCCC(C)(C)[C@H](O)/C=C/[C@@H]1[C@@H](C/C=C\CCCC(=O)O)[C@@H](O)C[C@H]1O`, the fold change in assay [2] (setting [3]) is 0.98 (inactive); in assay [2] (setting [4]) it was 1.24. The cell count in assay [2] (setting [5]) was found to be 5690; in assay [2] (setting [6]), 5800.
On to `O=C(C(c1ccccc1)c1ccccc1)N1CCN(CC(O)COc2cccc3ncccc23)CC1` (centres undefined), for which, in assay [1], the compound was called inactive.
With `CC(C)(CCCCCCCCCCC(C)(C)CC(=O)O)CC(=O)O`, the figures for the fold change in assay [2] (setting [3]) and in assay [2] (setting [4]) were 0.985 (inactive) and 0.985, respectively. For the same compound, the cell count in assay [2] (setting [5]) was 6090; in assay [2] (setting [6]), 6180.
As for `CC1=C(CC/C(C)=C/CCC2C=CC(C3=CC(=O)OC3O)OC2O)C(C)(C)CCC1` (centres undefined), the fold change was 0.908 (inactive) in assay [2] (setting [3]) and 0.704 in assay [2] (setting [4]). For the same compound, the cell count in assay [2] (setting [5]) was 1170; in assay [2] (setting [6]) it was 1290.
For the compound `CCCCC[C@H](O)CC[C@@H]1[C@@H](C/C=C\CCCC(=O)O)[C@@H](O)C[C@H]1O`, the fold change in assay [2] (setting [3]) was 0.936 (inactive); in assay [2] (setting [4]), 1.41. Also, the cell count in assay [2] (setting [5]) came to 6190; in assay [2] (setting [6]), 6610.
For `CCCCCCCCCCCCCCCC(=O)OCC`, the fold change in assay [2] (setting [3]) is 0.854 (inactive); in assay [2] (setting [4]), 0.575. Also, the cell count in assay [2] (setting [5]) worked out at 5080; in assay [2] (setting [6]) it was 5950.
Take `CCCCC[C@H](O)/C=C/[C@@H]1[C@@H](C/C=C/CCCC(=O)O)[C@H](O)C[C@H]1O`: the fold change in assay [2] (setting [3]) is 0.95 (inactive); in assay [2] (setting [4]) it was 1.55. In addition, the cell count in assay [2] (setting [5]) stood at 5260; in assay [2] (setting [6]), 5540.
As for `CCCCC/C=C\C/C=C\C/C=C\CCCCCCC(=O)OC`, the fold change in assay [2] (setting [3]) is 1.11 (inactive); in assay [2] (setting [4]), 0.903. Further, the cell count in assay [2] (setting [5]) worked out at 6440; in assay [2] (setting [6]), 5790.
The matching figures for `O=C(O)COc1ccc(C(=O)c2cccs2)c(Cl)c1Cl`: 0.964 (inactive), 0.701, 5800 and 6010.
With `CCCCC[C@H](O)/C=C/[C@@H]1[C@@H](C/C=C\CCCC(=O)NCCO)[C@@H](O)C[C@@H]1O`, the fold change in assay [2] (setting [3]) was 0.916 (inactive); in assay [2] (setting [4]), 1.36. The cell count in assay [2] (setting [5]) was 5800; in assay [2] (setting [6]) it was 6330.
As for `O=C(O)CCC/C=C\C[C@@H]1[C@@H](/C=C/[C@H](O)COc2cccc(C(F)(F)F)c2)[C@H](O)C[C@@H]1O`, the figures for the fold change in assay [2] (setting [3]) and in assay [2] (setting [4]) were 1.06 (inactive) and 0.987, respectively. Further, the figures for the cell count in assay [2] (setting [5]) and in assay [2] (setting [6]) were 6230 and 5890, respectively.
With `CCCCC[C@H](O)/C=C/[C@@H]1[C@@H](C/C=C\CCCC(=O)OC(C)C)[C@@H](O)C[C@H]1O`, the fold change in assay [2] (setting [3]) is 0.994 (inactive); in assay [2] (setting [4]) it was 1.14. Also, the cell count is 5380 in assay [2] (setting [5]) and 5420 in assay [2] (setting [6]).
Turning to `O=C(O)CCC/C=C\CC1C(=O)C[C@@H](O)[C@@H]1/C=C/[C@@H](O)COc1ccccc1` (some centres undefined), the fold change in assay [2] (setting [3]) is 0.868 (inactive); in assay [2] (setting [4]), 1.75. The cell count in assay [2] (setting [5]) was 5400; in assay [2] (setting [6]), 6220.
On to `N=C(N)SCCC[C@H](N)C(=O)O`, for which the fold change is 0.98 (inactive) in assay [2] (setting [3]) and 0.775 in assay [2] (setting [4]). Further, the cell count in assay [2] (setting [5]) came out at 5850; in assay [2] (setting [6]), 5970.
For `CC(C)CCOc1ccc(N)cc1`, the fold change in assay [2] (setting [3]) is 0.779 (inactive); in assay [2] (setting [4]), 2.13. The cell count turned out to be 3780 in assay [2] (setting [5]) and 4850 in assay [2] (setting [6]).
Regarding `CC(C)Oc1ccc(Cc2ccc(NC3=NCCN3)cc2)cc1`, the values for the fold change in assay [2] (setting [3]) and in assay [2] (setting [4]) were 0.976 (inactive) and 0.967, respectively. In addition, the cell count turned out to be 5900 in assay [2] (setting [5]) and 6040 in assay [2] (setting [6]).
The matching figures for `O=C(CCCC[C@@H]1SC[C@@H]2NC(=O)N[C@@H]21)NCCCC[C@H](NC(=O)CCN1C(=O)C=CC1=O)C(=O)O`: 0.911 (inactive), 0.469, 5380 and 5910.
For the compound `CCCCCCCCCCCCCCCCOC[C@H](COP(=O)([O-])OCCCCCC[N+](C)(C)C)OC(C)=O`, the fold change is 0.912 (inactive) in assay [2] (setting [3]) and 1.73 in assay [2] (setting [4]). In addition, the values for the cell count in assay [2] (setting [5]) and in assay [2] (setting [6]) were 5260 and 5770, respectively.
For `CCCCCCCCCCCCCCCC(=O)NC[C@@H](C)O` the same measures were 1.02 (inactive), 0.848, 6270 and 6160.
For the compound `O=C(O)CCC/C=C\C[C@H]1[C@@H](/C=C/[C@@H](O)CCc2ccccc2)[C@H](O)C[C@H]1O`, the fold change was 0.969 (inactive) in assay [2] (setting [3]) and 0.334 in assay [2] (setting [4]). Also, the cell count in assay [2] (setting [5]) amounted to 5150; in assay [2] (setting [6]) it was 5310.
As for `CCCCC[C@@H](O)/C=C/[C@H]1[C@H](O)CC(=O)[C@@H]1C/C=C\CCCC(=O)O`, the values for the fold change in assay [2] (setting [3]) and in assay [2] (setting [4]) were 0.971 (inactive) and 1.57, respectively. For the same compound, the cell count in assay [2] (setting [5]) turned out to be 6000; in assay [2] (setting [6]) it was 6180.
For the compound `CCCCCCCCCCCCCCOc1ccc(C(=O)O)o1`, the fold change in assay [2] (setting [3]) is 0.937 (inactive); in assay [2] (setting [4]), 1. Also, the results for the cell count in assay [2] (setting [5]) and in assay [2] (setting [6]) were 5650 and 6030, respectively.
Turning to `C[C@@H](O)CCC[C@H](O)/C=C/C1=C(C/C=C\CCCC(=O)O)C(=O)CC1`, the fold change in assay [2] (setting [3]) is 0.915 (inactive); in assay [2] (setting [4]) it was 1.31. Also, the cell count in assay [2] (setting [5]) came out at 5730; in assay [2] (setting [6]), 6260.
For `CCCCC[C@H](O)/C=C/[C@H]1[C@H](O)CC(=O)[C@@H]1C/C=C\CCCC(=O)NC(CO)CO` the same measures were 1.04 (inactive), 1.67, 6080 and 5870.
For `CCCCCCCCCCCCCCCC(=O)N[C@H](C)CO`, the fold change in assay [2] (setting [3]) was 0.916 (inactive); in assay [2] (setting [4]), 0.934. In addition, the cell count worked out at 5780 in assay [2] (setting [5]) and 6310 in assay [2] (setting [6]).
In the case of `CCCCCC(=O)CC[C@H]1[C@H](O)CC(=O)[C@@H]1CCCCCCC(=O)O`, the fold change in assay [2] (setting [3]) was 0.94 (inactive); in assay [2] (setting [4]), 1.43. Besides, the cell count in assay [2] (setting [5]) amounted to 5620; in assay [2] (setting [6]), 5980.
For `CCCCC[C@H](O)/C=C/[C@H]1C2COC(C2)[C@@H]1C/C=C/CCCC(=O)O` (some centres undefined), the fold change in assay [2] (setting [3]) was 0.903 (inactive); in assay [2] (setting [4]), 0.876. For the same compound, the cell count came to 5790 in assay [2] (setting [5]) and 6410 in assay [2] (setting [6]).
With `CCNC(=O)CCC/C=C\C[C@@H]1[C@@H](CC[C@@H](O)CCc2ccccc2)[C@H](O)C[C@@H]1O`, the figures for the fold change in assay [2] (setting [3]) and in assay [2] (setting [4]) were 0.901 (inactive) and 1.65, respectively. Further, the cell count was 5780 in assay [2] (setting [5]) and 6420 in assay [2] (setting [6]).
Consider `COc1c(O)c2c(=O)cc(OC)c3c4c(OC)cc(=O)c5c(O)c(OC)c(C[C@@H](C)OC(=O)c6ccccc6)c(c(c1C[C@@H](C)OC(=O)Oc1ccc(O)cc1)c23)c54`, for which the fold change in assay [2] (setting [3]) is 0.961 (inactive); in assay [2] (setting [4]) it was 0.723. In addition, the cell count in assay [2] (setting [5]) was found to be 2210; in assay [2] (setting [6]) it was 2300.
